# Laboratory results from PubChem BioAssay (Tox21).
# Results filed as inconclusive are left out. The source made the active and inactive calls. Calls follow the shape of the dose curve; as a rule, active = well fitted cell-killing curve with a large enough effect in the repeat runs; inconclusive = weak or mixed curves, or effect the other way; inactive = flat fitted curve, though single readings scatter.
# Test: qHTS RealTime-Glo MT Cell Viability Assay in HEK293 cells - 24 hour (AID 1224886); also: top concentration of the series differs between compounds; nearly all actives have a fitted effect of over 50% in size
# Conditions: RealTime-Glo luminescence; series mostly up to 76.8 µM; activity change, negative = cytotoxicity: at the top concentration
# Excerpt: National Center for Advancing Translational Sciences [NCATS]
# NIH Chemical Genomics Center [NCGC]
# U.S. Environmental Protection Agency [EPA]
# National Institutes of Environmental Health Sciences [NIEHS]
# National Toxicology Program [NTP]
# U.S. Food and Drug Administration [FDA]
# Measure of cell viability is critical in the cell-base assay. Analysis of cell viability is necessary for the characterization of cell responses to cytotoxic drugs and environmental stress. A RealTime-Glo MT Cell Viability Assay to monitor cell viability in real time of continues cell culture during 40 hours of compound treatment was used to screen Tox21 10K library compounds in Hek293 cells. The RealTime-Glo MT Cell Viability Assay is a nonlytic, homogeneous, bioluminescent method to measure cell viability in real time using a simple, plate-based method. The assay involves adding NanoLuc luciferase and a cell-permeant prosubstrate to cells in culture. Viable cells reduce the proprietary prosubstrate to generate a substrate for NanoLuc luciferase. This substrate diffuses from cells into the surrounding culture medium, where it is rapidly used by the NanoLuc Enzyme to produce a luminescent signal. The signal correlates with the number of viable cells, making the assay well suited for cytotoxicity studies.
# Tox21 Assay Protocol Summary:
# The mixture of Hek293 cell suspension and reagents were dispensed at 600cells/6 ul/well in 1536-well tissue culture treated black solid bottom plates using a Multidrop dispenser. After the assay plates were incubated at a 37 C/5% CO2 incubator for 5 hours, 23 nL of compounds dissolved in DMSO, positive and negative controls was transferred to the assay plate by a pintool work station. The plates were incubated at 37 C for 40 hours. The luminescence intensity were measured at 0h, 8h, 16h, 24h, 32h and 40h time points using ViewLux plate reader during compound treatment.
# % is scaled to controls: 0 for no effect and ±100 for the full control effect.
row,Compound,"activity change, negative = cytotoxicity"
1,CCOC(=O)/C=C(C)/C=C/C[C@@H](C)CCCC(C)C,12% (inactive)
2,CC(C)CP(=S)(S)CC(C)C,21.2% (inactive)
3,ClCC(Cl)(Cl)Cl,0.505% (inactive)
4,CC(N)=S,8.75% (inactive)
5,COc1ccc(C(=O)N2CCCC2=O)cc1,-9.67% [at 35.3 µM] (inactive)
6,CSc1ccc(C(=O)C(C)(C)N2CCOCC2)cc1,-0.335% (inactive)
7,NC(=O)c1cc([N+](=O)[O-])cc([N+](=O)[O-])c1,4.44% [at 35.3 µM] (inactive)
8,CN(C)CCc1ccc(O)cc1,10.1% [at 35.3 µM] (inactive)
9,COc1ncc(F)c2nc(S(=O)(=O)Nc3c(F)cccc3F)nn12,0.164% [at 35.3 µM] (inactive)
10,CC(C)CC#N,0.0368% (inactive)
11,BrCCCCCCBr,-0.535% (inactive)
12,OCCSCSCCO,7.91% (inactive)
13,CCOC(=O)C1(c2ccccc2)CCN(CCc2ccc(N)cc2)CC1,-20.9% [at 35.3 µM] (inactive)
14,CCC1(c2ccccc2)C(=O)N=C(O)NC1=O (stereo not given),8.21% (inactive)
15,Cc1cc(C)c(C(=O)P(=O)(C(=O)c2c(C)cc(C)cc2C)c2ccccc2)c(C)c1,-5.04% (inactive)
16,CCS(=O)(=O)CCSP(=O)(OC)OC,12.5% (inactive)
17,COC(=O)C(C)Oc1ccc(Oc2ccc(Cl)cc2Cl)cc1 (stereo not given),-21.4% (inactive)
18,COC(C)(C)C,5.66% (inactive)
19,O=[N+]([O-])c1cccc(O)c1,7.91% (inactive)
20,C[C@@H]1CN(C2CCC(C#N)(c3ccc(F)cc3)CC2)CC[C@]1(C(=O)O)c1ccccc1 (stereo not given in full),0.824% [at 35.3 µM] (inactive)

row,Compound,"activity change, negative = cytotoxicity"
1,O=C(Oc1ccc(Br)cc1)N1CCN2CCC1CC2,-0.0209% (inactive)
2,CC(=O)Nc1cc([As](=O)(O)O)ccc1O,-8.46% [at 35.3 µM] (inactive)
3,CN/C(=N\[N+](=O)[O-])NCC1CCOC1 (stereo not given),6.59% (inactive)
4,ClCCCN1CCN(c2cccc(Cl)c2)CC1,-23.2% [at 35.3 µM] (inactive)
5,CCCCP(CCCC)CCCC,-3.08% (inactive)
6,CCOP(=O)(N=C1SCCS1)OCC,27.8% (inactive)
7,Cc1cc(C)nc(Nc2ccccc2)n1,-6.4% (inactive)
8,Nc1cc2c3c(c1)C(c1ccccc1)=N[C@@H](NC(=O)c1cccnc1)C(=O)N3CC2,-1.7% (inactive)
9,N#Cc1c(Cl)cccc1Cl,16.5% (inactive)
10,ClC(Br)Br,9.95% (inactive)
11,CCC(C)n1c(=O)[nH]c(C)c(Br)c1=O (stereo not given),-1.17% (inactive)
12,CN1CCC(N(Cc2ccccc2)c2ccccc2)CC1,2.17% [at 35.3 µM] (inactive)
13,CC(=O)CC(c1ccc(Cl)cc1)c1c(O)c2ccccc2oc1=O (stereo not given),-7.79% (inactive)
14,CC1(C)C(=O)NC(=O)NC1=O,-0.0193% (inactive)
15,N#CCCC#N,12.1% (inactive)
16,C=C(C)CN(CC)c1c([N+](=O)[O-])cc(C(F)(F)F)cc1[N+](=O)[O-],-4% (inactive)
17,O=CNC(N1CCN(C(NC=O)C(Cl)(Cl)Cl)CC1)C(Cl)(Cl)Cl (stereo not given),-5.6% (inactive)
18,OCCBr,6.17% (inactive)
19,OC(Cn1cncn1)(c1ccc(F)cc1)c1ccccc1F (stereo not given),7.55% (inactive)
20,O=C1c2ccccc2C(=O)c2ccccc21,20.7% [at 15.8 µM] (inactive)
